Experimental data taken from PubChem BioAssay (NCATS).
Several values for one entry are separate records, joined by “and”; a condition that tells them apart may be missing. Equal values may be shown once. Inconclusive results are not listed. Activity calls are given as the source filed them. Unless noted, calls come from the whole dose curve; as a rule, active = well fitted curve in the direction sought with a large enough effect; inconclusive = small, poorly fitted or top-dose-only effect, or another doubt; inactive = no such curve, though single readings can be large; an effect the other way counts as inactive or inconclusive.

How the values were obtained:
[1] = Cell Viability - BJ (AID 421; calls by dose curve;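 note: potency is the fitted concentration of half-maximal effect; cells exposed to compound for 40 hours at 37 °C before readout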); details: BJ fibroblast viability, qHTS
How it was run: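 Cytotoxicity in human BJ foreskin fibroblasts is scored as loss of cellular ATP after a 40-hour exposure, measured by luciferase luminescence. Controls are DMSO and 100 uM tamoxifen.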

[2] = Cell Viability - Jurkat (AID 426;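 active = dose-dependent loss of cell ATP signal giving a full or clear fitted curve, ranked by lower potency value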; note: potency is the fitted concentration of half-maximal effect); details: qHTS
How it was run: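 Jurkat (clone E6-1, human T-cell leukemia) cells, 5000/well in complete medium, were exposed to compound for 40 hr at 37 °C. Viability was read as intracellular ATP by CellTiter-Glo luminescence; AC50 came from Hill fits of concentration-response data.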

[3] = Cell Viability - Hek293 (AID 427;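 active = compounds whose dose-response curve shows a full or clear partial loss of cell viability, called from curve shape rather than a numeric limit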;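 note: potency is the fitted concentration of half-maximal effect; cells exposed to compound for 40 hours at 37 °C before reading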); details: qHTS
How it was run: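 qHTS, human embryonic kidney (adenovirus-transformed) cells; 40 hr cpd, 37 °C; CellTiter-Glo ATP luminescence. Norm: DMSO = 0, 100 uM tamoxifen = 100% inhibition. Hill-fit AC50.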

[4] = Cell Viability - HepG2 (AID 433; calls by dose curve;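 note: potency is the fitted concentration of half-maximal effect; potency for ATP loss meaning cytotoxicity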); details: qHTS
How it was run: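 In this qHTS format, a 40 h, 37 °C compound incubation of HepG2 cells in complete medium precedes a 20 min CellTiter-Glo step at room temperature. Tamoxifen and doxorubicin serve as positive controls; Hill-equation fits yield AC50.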

[5] = Cell Viability - SK-N-SH (AID 435; calls by dose curve;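 note: potency is the fitted concentration of half-maximal effect; compound exposure lasted 40 h at 37 °C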); details: SK-N-SH neuroblastoma cell viability qHTS
How it was run: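 Human neuroblastoma line, 40 h exposure at 37 °C, ATP quantified via luciferase luminescence; DMSO and 100 uM tamoxifen define 0 and 100% inhibition for AC50 fitting.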

[6] = Cell Viability - Renal Proximal Tubule (AID 545); details: renal proximal tubule cells viability; series mostly up to 91.7 µM;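 note: 0% = DMSO only and -100% = 100 µM tamoxifen; nearly all actives have a fitted effect of over 40% in size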
How it was run: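 In this qHTS format, normal rat kidney-derived proximal tubule cells in complete culture medium receive compound titrations, then sit 40 hours at 37 °C before luciferase-based ATP quantitation; potency is reported as AC50 from concentration-response curves.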

[7] = Cellular Toxicity (caspase-3) MRC-5 (AID 659); details: MRC-5 cells, luminescence, normalized: DMSO 0%, 10 µM staurosporine 100%; series mostly up to 91.7 µM
How it was run: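 MRC-5 human normal lung fibroblasts, 1500 cells/well, treated 16 h at 37 °C in complete medium. Caspase 3/7 measured by Caspase-Glo luminescence after 1 h at room temperature. Normalized to DMSO and 10 uM staurosporine; AC50 from Hill fit.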

[8] = Cellular Toxicity (caspase-3) N2a (AID 665); details: N2a cells, luminescence, normalized: DMSO 0%, 10 µM staurosporine 100%; series mostly up to 92.2 µM;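 note: compound exposure lasted 16 h at 37 °C before readout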
How it was run: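 Mouse N2a neuroblastoma cells (1500/well) were treated with compounds for 16 h at 37 °C, then caspase-3/7 activity was read by Caspase-Glo luminescence after 1 h at room temperature. Data were normalized to DMSO and 10 uM staurosporine; AC50 from Hill fits.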

[9] = Cellular Toxicity (caspase-3) Renal Proximal Tubule (AID 667); details: renal proximal tubule cells; series mostly up to 91.7 µM;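 note: cells exposed to compound for 16 hours at 37 °C before detection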
How it was run: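 Caspase-Glo 3/7 read-out, rat primary kidney proximal tubule cells. Compound exposure 16 h, 37 °C; detection after 1 h at RT. Activity scaled to DMSO and 10 uM staurosporine.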

[10] = MultiTox-Fluor Cytotoxicity Assay - LYMP1-002 - Live Cells (AID 955); details: LYMP1-002 lymphoblastoid live-cell protease fluorescence viability; series mostly up to 46.1 µM; note: % is set by controls: 0 for no effect and ±100 for the full control effect
How it was run: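 Human lymphoblastoid LYMP1-002 cells, 2500/well in complete medium, rested 5 hr at 37 C, then exposed to compounds for 16 hr at 37 C. Live-cell protease cleavage of GF-AFC read by fluorescence (Ex/Em 405/510) after 60 min at room temperature; AC50 from Hill fits.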

[11] = MultiTox-Fluor Cytotoxicity Assay - LYMP1-003 - Live Cells (AID 962); details: LYMP1-003 lymphoblastoid cells, MultiTox-Fluor live-cell protease fluorescence; series mostly up to 92.2 µM;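 note: 0% = DMSO only and full loss = 92 µM tetraoctylammonium bromide; cytotoxic hits lower the live-cell protease signal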
How it was run: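 LYMP1-003 human lymphoblastoid cells (2500/well) in complete medium were preincubated 5 hr at 37 C, then exposed to compounds for 16 hr at 37 C. Live-cell protease cleavage of GF-AFC read by fluorescence (Ex/Em 405/510); AC50 from Hill fits.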

[12] = Cell Viability - LYMP1-003 - Assay at 24 hr (AID 963); details: LYMP1-003 lymphoblastoid cell viability; series mostly up to 92.2 µM;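 note: plate controls were DMSO only for no effect and tetraoctylammonium bromide positive control for full effect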
How it was run: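 Human lymphoblastoid LYMP1-003 cells (2500/well) were rested 5 hr at 37 C, then exposed to compounds in complete medium for 24 hr at 37 C. Cellular ATP was quantified by CellTiter-Glo luminescence, and AC50 values came from Hill fits of concentration-response data.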

[13] = Cell Viability - LYMP2-021 (AID 974); details: LYMP2-021 lymphoblastoid cells viability; series mostly up to 92.2 µM;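 note: compound exposure lasts 24 hours at 37 °C; % is set by controls: 0 for no effect and ±100 for the full control effect; nearly all actives have a fitted effect of over 55% in size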
How it was run: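 Human lymphoblastoid cells (2500/well) were preincubated 5 hr at 37 C, then exposed to compounds for 24 hr at 37 C in complete medium. Intracellular ATP was read by CellTiter-Glo luminescence; AC50 came from Hill-equation fits of concentration-response data.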

[14] = Cell Viability - LYMP2-007 (AID 979); details: LYMP2-007 lymphoblastoid cell viability; series mostly up to 92.2 µM;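 note: cells exposed to compound for 24 h before reading; 0% = DMSO only and the negative end = 92 µM tetraoctylammonium bromide; nearly all actives have a fitted effect of over 60% in size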
How it was run: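 Human lymphoblastoid cells (2500/well) were plated in complete medium, incubated 5 hr at 37 C, then exposed to compounds for 24 hr at 37 C. Intracellular ATP was read by CellTiter-Glo luminescence after 30 min at room temperature; AC50 from Hill fits.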

[15] = Cell Viability - LYMP2-016 (AID 984); details: LYMP2-016 lymphoblastoid cell viability, qHTS; series mostly up to 92.2 µM; note: % is set by controls: 0 for no effect and ±100 for the full control effect; nearly all actives have a fitted effect of over 55% in size
How it was run: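 Concentration-dependent ATP depletion measured in LYMP2-016 lymphoblastoid cells, 24 h, 37 C; luciferase-based luminescent detection; Hill-equation AC50.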

[16] = Cell Viability - LYMP2-018 (AID 985); details: LYMP2-018 lymphoblastoid cells, viability (qHTS); series mostly up to 92.2 µM;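 note: compound exposure lasted 24 hr at 37 °C; plate controls were DMSO only for no effect and tetraoctylammonium bromide at 92 µM for full effect; nearly all actives have a fitted effect of over 50% in size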
How it was run: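 Human lymphoblastoid cells (2500/well) were pre-incubated 5 hr at 37 C, then exposed to compounds for 24 hr at 37 C in complete medium. Viability was read as intracellular ATP by CellTiter-Glo luminescence; AC50 values came from Hill-equation fits.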

[17] = Cell Viability - LYMP2-020 (AID 986); details: series mostly up to 92.2 µM;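 note: plate controls were DMSO only for no effect and tetraoctylammonium bromide at 92 µM for full effect; nearly all actives have a fitted effect of over 55% in size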
How it was run: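 Human lymphoblastoid cells, 2500/well, were pre-incubated 5 hr at 37 C, then exposed to compounds for 24 hr at 37 C in complete medium. Intracellular ATP was read by CellTiter-Glo luminescence, and AC50 was derived by Hill fitting of concentration-response data.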

[18] = qHTS Assay for Identification of Small Molecule Inducers of Hypoxia Response (AID 2120; active = well fitted curve in the direction sought with a large enough effect in the signal ratio, with a control signal flat, not every such curve was filed as active; the % refers to the signal ratio; note: 0% is about no effect); details: hypoxia response reporter cells, beta-lactamase ratio readout; series mostly up to 104 µM
How it was run: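 HRE-beta-lactamase reporter in CellSensor HRE-bla ME-180 cells, 2500 cells/well in Opti-MEM with 0.5% dialyzed FBS; compounds tested as titration series, 17 h at 37 degrees C. CCF4 substrate 2.5 h at room temperature; AC50 from 460/530 nm ratio.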

[19] = qHTS assay for small molecule agonists of the antioxidant response element (ARE) signaling pathway measured by Nrf2-dependant transcriptional activity - cell viability counter screen (AID 720653; active = well fitted curve in the direction sought with a large enough effect in the repeat runs; an effect the other way counts as inactive or inconclusive; note: % is set by controls: 0 for no effect and ±100 for the full control effect); details: ARE-bla HepG2 viability, CellTiter-Glo ATP luminescence, 16 h; hits give low values
How it was run: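 ARE-bla HepG2 cells treated with compounds for 16 h at 37C; this counter screen measures viability as intracellular ATP by CellTiter-Glo luminescence after 30 min at room temperature.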

[20] = qHTS assay for cell viability of HEK293 cells (AID 743288); details: ATP luminescence (CellTiter-Glo), 18 h, hits give low values; note: % is set by controls: 0 for no effect and ±100 for the full control effect; nearly all actives have a fitted effect of over 50% in size
How it was run: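 Luminescent ATP quantitation served as the viability read-out. Cells (parental HEK293, 2,000/well) received compounds after at least 5 h at 37 C and were exposed for 18 h before a 30 min room-temperature reagent step.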

CCN(CC)CCO
inactive: Potency [1] > 92 µM | Potency [2] > 92 µM | Potency [3] > 92 µM | Potency [4] > 92 µM | Potency [5] > 92 µM | outcome [6] | outcome [7] | outcome [8] | outcome [9] | outcome [10] | outcome [11] | outcome [12] | Potency [13] | Potency [14] | Potency [15] | Potency [16] | Potency [17] | Potency [18] | max response [19] -6.79% | max response [20] -8.96%

C=CCBr
inactive: Potency [1] > 92 µM | Potency [2] > 92 µM | Potency [3] > 92 µM | Potency [4] > 92 µM | Potency [5] > 92 µM | outcome [6] | outcome [7] | outcome [8] | outcome [9] | outcome [10] | outcome [11] | outcome [12] | Potency [13] | Potency [14] | Potency [15] | Potency [16] | Potency [17] | Potency [18] | max response [19] -1.79% | max response [20] -2.53%

Nc1cc(Cl)cc(C(=O)O)c1Cl
inactive: Potency [1] > 92 µM | Potency [2] > 92 µM | Potency [3] > 92 µM | Potency [4] > 92 µM | Potency [5] > 92 µM | outcome [6] | outcome [7] | outcome [8] | outcome [9] | outcome [10] | outcome [11] | outcome [12] | Potency [13] | Potency [14] | Potency [15] | Potency [16] | Potency [17] | Potency [18] | max response [19] -8.07% and -24.7% | max response [20] 10.5% and -2.29%

C/C=C/C=O
inactive: Potency [1] > 92 µM | Potency [2] > 92 µM | Potency [3] > 92 µM | Potency [4] > 92 µM | Potency [5] > 92 µM | outcome [6] | outcome [7] | outcome [8] | outcome [9] | outcome [10] | outcome [11] | outcome [12] | Potency [13] | Potency [14] | Potency [15] | Potency [16] | Potency [17] | Potency [18] | max response [19] -9.77% | max response [20] 5.69%

NNC(N)=S
inactive: Potency [1] > 92 µM | Potency [2] > 92 µM | Potency [3] > 92 µM | Potency [4] > 92 µM | Potency [5] > 92 µM | outcome [6] | outcome [7] | outcome [8] | outcome [9] | outcome [10] | outcome [11] | outcome [12] | Potency [13] | Potency [14] | Potency [15] | Potency [16] | Potency [17] | Potency [18] | max response [19] 16.5% | max response [20] 1.66%

Cc1ccc(N)cc1N
inactive: Potency [1] > 92 µM | Potency [2] > 92 µM | Potency [3] > 92 µM | Potency [4] > 92 µM | Potency [5] > 92 µM | outcome [6] | outcome [7] | outcome [8] | outcome [9] | outcome [10] | outcome [11] | outcome [12] | Potency [13] | Potency [14] | Potency [15] | Potency [16] | Potency [17] | Potency [18] | max response [19] 0.265% and 5.03% | max response [20] 6.42% and -0.208%

COc1ccccc1N
inactive: Potency [1] > 92 µM | Potency [2] > 92 µM | Potency [3] > 92 µM | Potency [4] > 92 µM | Potency [5] > 92 µM | outcome [6] | outcome [7] | outcome [8] | outcome [9] | outcome [10] | outcome [11] | outcome [12] | Potency [13] | Potency [14] | Potency [15] | Potency [16] | Potency [17] | Potency [18] | max response [19] 6.75% | max response [20] -0.892%

O=C(O)C(Cl)Br (stereo not given)
inactive: Potency [1] > 92 µM | Potency [2] > 92 µM | Potency [3] > 92 µM | Potency [4] > 92 µM | Potency [5] > 92 µM | outcome [6] | outcome [7] | outcome [8] | outcome [9] | outcome [10] | outcome [11] | outcome [12] | Potency [13] | Potency [14] | Potency [15] | Potency [16] | Potency [17] | Potency [18] | max response [19] 3.95% | max response [20] 6.83%

c1ccc(C2CO2)cc1 (stereo not given)
inactive: Potency [1] > 92 µM | Potency [2] > 92 µM | Potency [3] > 92 µM | Potency [4] > 92 µM | Potency [5] > 92 µM | outcome [6] | outcome [7] | outcome [8] | outcome [9] | outcome [10] | outcome [11] | outcome [12] | Potency [13] | Potency [14] | Potency [15] | Potency [16] | Potency [17] | Potency [18] | max response [19] -5.33% | max response [20] -9.74%

ClC(Cl)c1ccccc1
inactive: Potency [1] > 92 µM | Potency [2] > 92 µM | Potency [3] > 92 µM | Potency [4] > 92 µM | Potency [5] > 92 µM | outcome [6] | outcome [7] | outcome [8] | outcome [9] | outcome [10] | outcome [11] | outcome [12] | Potency [13] | Potency [14] | Potency [15] | Potency [16] | Potency [17] | Potency [18] | max response [19] -0.372% | max response [20] -9.22%

CCC[N+](=O)[O-]
inactive: Potency [1] > 92 µM | Potency [2] > 92 µM | Potency [3] > 92 µM | Potency [4] > 92 µM | Potency [5] > 92 µM | outcome [6] | outcome [7] | outcome [8] | outcome [9] | outcome [10] | outcome [11] | outcome [12] | Potency [13] | Potency [14] | Potency [15] | Potency [16] | Potency [17] | Potency [18] | max response [19] -3.7% | max response [20] 2.89%
